In PubChem BioAssay (EPA / NIEHS):
Calls of active or inactive are those of the source. Rule for the calls: active = hit-call score of the fitted dose curve at least 0.9, where 1 is the maximum; inactive = score below 0.9.

Experiments:
[1] = APR_HepG2_NuclearSize_72hr: Apredica 72-hour HepG2 Assay for Nuclear Size (AID 2282925); conditions: high-content imaging, actives raise or lower the signal
Summary of the method: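 HepG2 cells were exposed to compounds at ten concentrations from 0.39 to 200 uM (duplicate, 0.5% DMSO final) for 72 hr. After fixation in 3.7% formaldehyde, nuclei were stained with Hoechst 33342 (2 ug/mL) and imaged at 20x.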

[2] = ATG_CRE_CIS: Attagene CIS-FACTORIAL HepG2 Assay for human cAMP Responsive Element (CRE) binding protein 3 (AID 2282926); conditions: HepG2 CRE cis-reporter, Attagene multiplexed mRNA; actives raise or lower the signal
Summary of the method: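 HepG2 cells transiently transfected with cis-element-driven multiple reporter transcription units; CRE reporter mRNA measured 24 h after dosing by RT-PCR, 6-FAM labelling, HpaI digestion and capillary electrophoresis. Bidirectional fit versus DMSO baseline.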

[3] = target: CCAAT/enhancer-binding protein beta (Homo sapiens) (UniProt P17676); experiment: ATG_C_EBP_CIS: Attagene CIS-FACTORIAL HepG2 Assay for human CCAAT/Enhancer Binding Protein (C/EBP) beta (AID 2282927); conditions: HepG2 Attagene cis-factorial transcription factor reporter; actives raise or lower the signal
CCAAT/enhancer-binding protein beta (Homo sapiens), sequence (P17676 whole entry, looked up): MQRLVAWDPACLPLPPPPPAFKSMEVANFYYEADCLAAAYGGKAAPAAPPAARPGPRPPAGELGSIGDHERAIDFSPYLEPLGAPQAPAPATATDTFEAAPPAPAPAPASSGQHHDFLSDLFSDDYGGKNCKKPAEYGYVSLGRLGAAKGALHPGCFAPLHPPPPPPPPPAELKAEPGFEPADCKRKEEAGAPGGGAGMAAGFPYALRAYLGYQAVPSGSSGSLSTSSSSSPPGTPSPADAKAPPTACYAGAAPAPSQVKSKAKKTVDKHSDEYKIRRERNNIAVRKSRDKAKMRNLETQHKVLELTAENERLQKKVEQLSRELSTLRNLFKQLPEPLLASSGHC
Summary of the method: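 Following a 24 h incubation with test chemical, transfected HepG2 cells yielded RNA whose reporter transcripts were quantified by RT-PCR and fluorescent capillary electrophoresis, with DMSO serving as baseline for bidirectional fitting.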

[4] = ATG_CMV_CIS: Attagene CIS-FACTORIAL HepG2 Assay for human CMV (Internal Marker) (AID 2282928); conditions: HepG2 CMV promoter reporter, transcription factor profiling; actives raise or lower the signal;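 note: endpoint acts as a background internal control marker rather than a target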
Summary of the method: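 After transient transfection of HepG2 with reporter transcription units driven by cis-regulatory promoters, cells receive test chemical for 24 h. Labeled reporter amplicons, digested with HpaI, are sized and quantified by capillary electrophoresis against DMSO.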

[5] = ATG_DR4_LXR_CIS: Attagene CIS-FACTORIAL HepG2 Assay for human Liver X Receptor (LXR), DR4 submotif (AID 2282929); conditions: HepG2 Attagene DR4 cis-reporter, mRNA transcription; actives raise or lower the signal
Summary of the method: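 Transiently transfected HepG2 liver cells; cis-regulated reporters; 24 h dosing. RT-PCR plus CE read-out of reporter mRNA. DMSO baseline, bidirectional curve fitting.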

[6] = target: Aryl hydrocarbon receptor (Homo sapiens) (UniProt P35869); experiment: ATG_Ahr_CIS: Attagene CIS-FACTORIAL HepG2 Assay for human Aryl Hydrocarbon Receptor (Ahr) (AID 2282930); conditions: HepG2 AhR cis-factorial reporter transcription; actives raise or lower the signal
Aryl hydrocarbon receptor (Homo sapiens), sequence (P35869 whole entry, looked up): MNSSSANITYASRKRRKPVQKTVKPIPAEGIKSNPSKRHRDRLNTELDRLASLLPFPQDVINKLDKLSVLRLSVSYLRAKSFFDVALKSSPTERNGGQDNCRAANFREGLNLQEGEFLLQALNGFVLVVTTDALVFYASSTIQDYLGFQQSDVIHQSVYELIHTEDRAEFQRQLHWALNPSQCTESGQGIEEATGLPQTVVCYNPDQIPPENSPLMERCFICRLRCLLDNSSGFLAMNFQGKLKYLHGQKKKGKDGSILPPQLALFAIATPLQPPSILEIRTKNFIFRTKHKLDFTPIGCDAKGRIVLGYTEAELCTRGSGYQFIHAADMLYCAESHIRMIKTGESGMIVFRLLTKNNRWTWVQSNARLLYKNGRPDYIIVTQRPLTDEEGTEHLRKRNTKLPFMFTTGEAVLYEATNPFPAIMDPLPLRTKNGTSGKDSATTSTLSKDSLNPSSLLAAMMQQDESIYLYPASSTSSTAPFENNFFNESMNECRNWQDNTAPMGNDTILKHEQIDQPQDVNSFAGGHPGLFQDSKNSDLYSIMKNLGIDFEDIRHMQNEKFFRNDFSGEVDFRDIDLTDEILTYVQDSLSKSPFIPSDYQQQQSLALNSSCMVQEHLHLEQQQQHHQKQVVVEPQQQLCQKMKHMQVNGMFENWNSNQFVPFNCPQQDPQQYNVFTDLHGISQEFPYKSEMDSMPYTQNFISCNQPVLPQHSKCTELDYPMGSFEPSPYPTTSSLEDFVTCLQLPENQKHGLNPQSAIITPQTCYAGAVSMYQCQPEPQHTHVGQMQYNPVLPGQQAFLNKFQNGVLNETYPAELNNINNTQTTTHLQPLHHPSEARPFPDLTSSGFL
Summary of the method: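 Values derive from bidirectional fitting against DMSO negative control. Underlying signal: cis-element reporter mRNA in transiently transfected HepG2, harvested 24 h post-dose and measured by RT-PCR plus capillary electrophoresis.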

[7] = ATG_AP_1_CIS: Attagene CIS-FACTORIAL HepG2 Assay for human Activator Protein 1 (AP-1) (AID 2282931); conditions: HepG2 Attagene cis-factorial AP-1 reporter mRNA; actives raise or lower the signal
Summary of the method: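 We transfected HepG2 cells transiently with a set of cis-regulated reporter transcription units, dosed them for 24 h, and quantified reporter mRNA via RT-PCR and capillary electrophoresis, scoring gain or loss of signal relative to DMSO.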

[8] = ATG_AP_2_CIS: Attagene CIS-FACTORIAL HepG2 Assay for human Activator Protein 2 (AP-2) (AID 2282932); conditions: HepG2 AP-2 cis-reporter, Attagene transcription factor profiling; actives raise or lower the signal
Summary of the method: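 Bidirectional curve fitting against DMSO was applied to reporter mRNA signals from HepG2 cells 24 h after dosing. Cis-promoter reporter units, transiently transfected, were read by RT-PCR plus capillary electrophoresis.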

[9] = ATG_BRE_CIS: Attagene CIS-FACTORIAL HepG2 Assay for human Bone Morphogenetic Protein (BMP) Response Element (BRE) (AID 2282933); conditions: HepG2 BMP response element reporter, Attagene transcription factor profiling; actives raise or lower the signal
Summary of the method: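 Endogenous transcription factor activity read in transiently transfected HepG2 cells after 24 h chemical exposure. Bidirectional curve fitting against DMSO; readout is reporter transcript level by RT-PCR with capillary electrophoresis of labelled products.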

[10] = target: Retinoic acid receptor alpha (Homo sapiens) (UniProt P10276); experiment: ATG_DR5_RAR_CIS: Attagene CIS-FACTORIAL HepG2 Assay for human Retinoic Acid Receptor Alpha (RARE), DR5 submotif (AID 2282934); conditions: HepG2 Attagene cis-factorial RARE DR5 reporter, mRNA; actives raise or lower the signal
Retinoic acid receptor alpha (Homo sapiens), sequence (P10276 whole entry, looked up): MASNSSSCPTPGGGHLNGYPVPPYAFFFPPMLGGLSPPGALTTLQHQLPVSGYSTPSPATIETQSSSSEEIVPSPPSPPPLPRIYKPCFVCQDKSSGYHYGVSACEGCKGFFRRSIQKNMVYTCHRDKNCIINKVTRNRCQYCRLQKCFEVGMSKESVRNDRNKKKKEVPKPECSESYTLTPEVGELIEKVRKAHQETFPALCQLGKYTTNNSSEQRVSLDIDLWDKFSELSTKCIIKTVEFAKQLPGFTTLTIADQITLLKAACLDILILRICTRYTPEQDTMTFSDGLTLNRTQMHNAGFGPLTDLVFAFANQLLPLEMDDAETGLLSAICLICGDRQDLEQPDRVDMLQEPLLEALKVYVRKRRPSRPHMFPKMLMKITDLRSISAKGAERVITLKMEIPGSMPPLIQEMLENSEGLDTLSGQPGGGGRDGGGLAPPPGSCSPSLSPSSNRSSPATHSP
Summary of the method: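 Endpoint fitted in both directions relative to DMSO as negative control. It reflects DR5 cis-element reporter mRNA induction in transiently transfected HepG2 cells, measured 24 h after dosing through RT-PCR and fluorescent capillary electrophoresis.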

[11] = target: Transcription factor E2F1 (Homo sapiens) (UniProt Q01094); experiment: ATG_E2F_CIS: Attagene CIS-FACTORIAL HepG2 Assay for human E2F Transcription Factor 1 (AID 2282935); conditions: HepG2 Attagene cis-reporter, E2F reporter RNA transcripts; actives raise or lower the signal
Transcription factor E2F1 (Homo sapiens), sequence (Q01094 whole entry, looked up): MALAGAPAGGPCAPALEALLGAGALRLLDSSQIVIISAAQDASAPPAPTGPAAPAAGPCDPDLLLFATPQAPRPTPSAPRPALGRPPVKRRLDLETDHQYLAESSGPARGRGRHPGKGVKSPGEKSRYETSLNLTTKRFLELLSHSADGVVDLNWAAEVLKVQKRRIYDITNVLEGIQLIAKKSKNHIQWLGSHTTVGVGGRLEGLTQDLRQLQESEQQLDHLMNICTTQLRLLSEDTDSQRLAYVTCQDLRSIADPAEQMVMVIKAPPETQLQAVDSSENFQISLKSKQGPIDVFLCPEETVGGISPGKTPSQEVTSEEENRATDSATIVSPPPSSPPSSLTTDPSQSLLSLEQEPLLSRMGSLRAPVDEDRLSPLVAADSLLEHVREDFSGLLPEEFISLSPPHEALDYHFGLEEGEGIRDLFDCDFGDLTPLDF
Summary of the method: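 Multiplexed cis-reporter assay: HepG2, transient transfection, 24 h dosing, mRNA quantitation by labeled RT-PCR and CE.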

[12] = ATG_E_Box_CIS: Attagene CIS-FACTORIAL HepG2 Assay for human Enhancer Box (E-box) (AID 2282936); conditions: HepG2 E-box cis-reporter transcription, actives raise or lower the signal
Summary of the method: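 Multiplexed CIS reporter system in transiently transfected HepG2 cells measures native transcription factor activity. Reporter RNA after 24 h exposure is profiled by RT-PCR-capillary electrophoresis.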

[13] = ATG_M_61_CIS: Attagene CIS-FACTORIAL HepG2 Assay for M61 Transcription Factor (Internal Marker) (AID 2282937); conditions: HepG2 Attagene CIS-FACTORIAL M61 internal marker reporter; actives raise or lower the signal
Summary of the method: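 Multiplexed reporter mRNA assay, HepG2 human hepatoma cells, 24 h treatment. Signal: FAM-labelled, HpaI-digested RT-PCR fragments by CE. Fit: bidirectional, baseline DMSO.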

[14] = ATG_EGR_CIS: Attagene CIS-FACTORIAL HepG2 Assay for human Early Growth Response 1 (EGR1) (AID 2282938); conditions: HepG2 Attagene CIS-FACTORIAL EGR reporter mRNA; actives raise or lower the signal
Summary of the method: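 Multiplexed cis-reporter system in human hepatoma HepG2 cells, transiently transfected. Cells are dosed for 24 h; reporter transcripts are amplified, fluorescently tagged and sized by capillary electrophoresis, with DMSO as negative control.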

[15] = ATG_M_19_CIS: Attagene CIS-FACTORIAL HepG2 Assay for M19 Transcription Factor (Internal Marker) (AID 2282939); conditions: HepG2 Attagene CIS-FACTORIAL M19 internal marker reporter; actives raise or lower the signal
Summary of the method: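 Internal marker readout, fitted in both directions against DMSO, from HepG2 cells carrying transfected cis-element reporter constructs; RT-PCR and capillary electrophoresis of reporter mRNA after 24 h exposure.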

[16] = ATG_ERE_CIS: Attagene CIS-FACTORIAL HepG2 Assay for Estrogen Response Element (ERE) (AID 2282940); conditions: HepG2 ERE cis-reporter, Attagene RNA transcript; actives raise or lower the signal
Summary of the method: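 After 24 h compound treatment, RNA from transfected HepG2 cells was reverse-transcribed, reporter cDNA PCR-amplified, FAM-labelled, HpaI-cut and resolved by capillary electrophoresis. ERE-driven cis reporter transcripts reflect endogenous factors; gain or loss scored against DMSO.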

[17] = ATG_Ets_CIS: Attagene CIS-FACTORIAL HepG2 Assay for human Erythroblast Transformation Specific (ETS) (AID 2282941); conditions: HepG2 ETS cis-reporter transcription, actives raise or lower the signal
Summary of the method: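 Human HepG2 hepatoma cells were transiently transfected with promoter-driven reporter constructs and treated for 24 hours. Reporter transcripts were quantified by RT-PCR with fluorescent primer extension; bidirectional curve fitting used DMSO as reference.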

[18] = target: Hepatocyte nuclear factor 3-beta (Homo sapiens) (UniProt Q9Y261); experiment: ATG_FoxA2_CIS: Attagene CIS-FACTORIAL HepG2 Assay for human Forkhead box A2 (FOXA2) (AID 2282942); conditions: HepG2 cis-reporter transcription factor activity, 24 h; actives raise or lower the signal
Hepatocyte nuclear factor 3-beta (Homo sapiens), sequence (Q9Y261 whole entry, looked up): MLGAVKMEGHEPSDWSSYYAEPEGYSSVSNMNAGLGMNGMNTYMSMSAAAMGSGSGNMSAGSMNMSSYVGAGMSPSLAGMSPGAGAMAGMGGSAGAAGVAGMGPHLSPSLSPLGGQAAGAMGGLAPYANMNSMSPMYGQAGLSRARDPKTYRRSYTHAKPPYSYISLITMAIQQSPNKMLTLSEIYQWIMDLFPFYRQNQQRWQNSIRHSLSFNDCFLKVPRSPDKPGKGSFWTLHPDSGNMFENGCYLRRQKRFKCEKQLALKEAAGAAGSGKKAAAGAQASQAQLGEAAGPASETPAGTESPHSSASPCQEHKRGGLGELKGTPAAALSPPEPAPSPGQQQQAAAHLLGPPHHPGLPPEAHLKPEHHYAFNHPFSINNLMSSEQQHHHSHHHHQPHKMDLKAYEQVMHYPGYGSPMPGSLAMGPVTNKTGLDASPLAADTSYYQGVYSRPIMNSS
Summary of the method: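 Multiplexed cis-element reporter assay in transiently transfected HepG2. Twenty-four hours post-dosing, RNA was reverse-transcribed, amplified, FAM-labelled, HpaI-digested and separated by CE. Activity gain or loss relative to DMSO.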

[19] = ATG_FoxO_CIS: Attagene CIS-FACTORIAL HepG2 Assay for human Forkhead box O (FoxO) (AID 2282943); conditions: HepG2 Attagene cis-reporter, FoxO element, mRNA; actives raise or lower the signal
Summary of the method: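 Values reflect reporter mRNA induction or loss in HepG2 cells 24 h post-dosing, fitted bidirectionally with DMSO as negative control and baseline. Detection used RT-PCR and fluorescence capillary electrophoresis.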

[20] = ATG_GATA_CIS: Attagene CIS-FACTORIAL HepG2 Assay for human GATA Binding Protein (AID 2282944); conditions: HepG2 GATA cis-element reporter, Attagene multiplex mRNA; actives raise or lower the signal
Summary of the method: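 Reporter transcripts from a GATA cis-regulated unit, among multiplexed reporters in transfected HepG2 cells, were measured by RT-PCR with capillary electrophoresis after 24 h dosing. Induction or loss scored relative to DMSO.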

Measured: AC50

Cc1c(C(=O)O)c(O)cc2c1C(=O)c1c(O)c([C@@H]3O[C@H](CO)[C@@H](O)[C@H](O)[C@H]3O)c(O)c(O)c1C2=O
inactive: [1] | [2] | [3] | [4] | [5] | [6] | [7] | [8] | [9] | [10] | [11] | [12] | [13] | [14] | [15] | [16] | [17] | [18] | [19] | [20]

O=c1c(O)c(-c2ccc(O)c(O)c2)oc2cc(O)cc(O)c12
active: [4] 26.5 µM | [6] 5.8 µM | [7] 100 µM | [16] 25.8 µM
inactive: [1] | [2] | [3] | [5] | [8] | [9] | [10] | [11] | [12] | [13] | [14] | [15] | [17] | [18] | [19] | [20]

CCCCCCCCCCCCCCCCCC(=O)O
inactive: [1] | [2] | [3] | [4] | [5] | [6] | [7] | [8] | [9] | [10] | [11] | [12] | [13] | [14] | [15] | [17] | [18] | [19] | [20]
active: [16] 2.75 µM

COCCOC[C@H](CC1(C(=O)NC2CCC(C(=O)O)CC2)CCCC1)C(=O)Oc1ccc2c(c1)CCC2 (stereo not given in full)
inactive: [1] | [2] | [3] | [4] | [5] | [6] | [7] | [8] | [9] | [10] | [11] | [12] | [13] | [14] | [15] | [16] | [17] | [18] | [19] | [20]

COCCOCCOC
inactive: [1] | [2] | [3] | [4] | [5] | [6] | [7] | [8] | [9] | [10] | [11] | [12] | [13] | [14] | [15] | [16] | [17] | [18] | [19] | [20]

C=CCc1ccc(O)c(OC)c1
inactive: [1] | [2] | [3] | [5] | [6] | [7] | [8] | [9] | [10] | [11] | [12] | [13] | [14] | [15] | [16] | [17] | [18] | [19] | [20]
active: [4] 80.2 µM
